# From PubChem
# This is a sample that favours compounds with a hit; in the whole collection about 22% have one here.
# Shiga inhibitor: Shiga toxin inhibition; Vero cells, Shiga toxin protein synthesis inhibition reporter; inhibition, % at 38.7 µM; hit rate 9.2% among 290,000; AID 2315; in the data active = inhibition mostly above about 28%, no sharp cut-off; inactive = mostly below about 43%; note: 0% is about no effect
# LmPK inhibitor: LmPK (Leishmania mexicana) enzyme inhibition. Q27686. purified LmPK, Kinase-Glo ATP luminescence, 1 h. Potency, µM (doses to about 57.5 µM), for the others: at the top dose activity change, negative = inhibition, usual class: inhibitors. hit rate 0.37% among 290,000; note: potency is the fitted concentration of half-maximal effect; % is set by controls: 0 for no effect and ±100 for the full control effect
# Target sequence (Q27686 whole entry, looked up): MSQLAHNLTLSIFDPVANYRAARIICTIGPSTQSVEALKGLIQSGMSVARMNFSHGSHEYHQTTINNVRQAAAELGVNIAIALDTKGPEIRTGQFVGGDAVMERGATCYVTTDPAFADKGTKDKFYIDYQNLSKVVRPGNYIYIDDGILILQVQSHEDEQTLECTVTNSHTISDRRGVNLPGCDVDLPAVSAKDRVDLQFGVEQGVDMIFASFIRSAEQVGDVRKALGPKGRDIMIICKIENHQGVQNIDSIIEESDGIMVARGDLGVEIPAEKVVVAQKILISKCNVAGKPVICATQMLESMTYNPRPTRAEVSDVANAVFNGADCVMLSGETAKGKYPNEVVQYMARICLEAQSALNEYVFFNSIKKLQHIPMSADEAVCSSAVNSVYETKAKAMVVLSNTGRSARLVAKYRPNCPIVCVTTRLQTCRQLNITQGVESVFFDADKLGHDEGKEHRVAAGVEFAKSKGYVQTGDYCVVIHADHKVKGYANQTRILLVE
#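 Kinase-Glo luminescence read after 1 h RT reaction of 0.1 nM LmPK with 0.5 mM PEP and 0.1 mM ADP. Activity scaled between uninhibited and enzyme-free controls.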
# Pf growth 48h: P. falciparum growth inhibition at 48 hours (one generation); P. falciparum luciferase growth in erythrocytes, 48 h; hit rate 5.9% among 310,000; Potency, µM (series often up to 28.7 µM), without a hit: at the top dose activity change, negative = inhibition, most hits filed as inhibitors; note: potency is the fitted concentration of half-maximal effect; % is set by controls: 0 for no effect and ±100 for the full control effect
#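 In quantitative HTS format, infected erythrocytes bearing luciferase-reporter parasites were treated for a single generation at 37 C. Luminescence after adding detection reagent served as the growth measure.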
# Pf growth 96h: inhibits malaria parasite growth, 96 h; Potency, µM (top dose mostly 28.7 µM), inactives show at the highest dose activity change, negative = inhibition, most hits filed as inhibitors; AID 504834; hit rate 6.9% among 320,000; P. falciparum luciferase reporter growth, 96 h; note: potency is the fitted concentration of half-maximal effect; % is set by controls: 0 for no effect and ±100 for the full control effect
#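 Parasite growth measured via integrated firefly luciferase reporter in P. falciparum. Infected erythrocytes at 2% hematocrit, 0.05% parasitemia final were treated 96 hours at 37 C under 5% CO2, and luminescence was read.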
# Cycloheximide cs: counter-screen hit for Shiga toxin inhibitors, cycloheximide | cell reporter, cycloheximide protein synthesis inhibition counterscreen | max response, % | hit rate 12% among 300,000; in the data active = max response mostly above about 13%, no sharp cut-off; inactive = mostly below about 14%; note: read at 38.3 µM for the half of the compounds with a filed dose; 0% is about no effect
# * = called active by the depositor; i = inactive; ? = inconclusive; . = not tested or not shown; [ ] = remark or other dose. Unless noted, calls come from the whole dose curve; as a rule, active = well fitted inhibition curve with a large enough effect; inconclusive = small, poorly fitted or top-dose-only effect, or another doubt; inactive = no such curve, though single readings can be large or run the other way.
SMILES,Shiga inhibitor,LmPK inhibitor,Pf growth 48h,Pf growth 96h,Cycloheximide cs
CC(=O)c1cccc(NC(=O)COc2ccc3oc(=O)cc(C)c3c2)c1,-3,-7%,?,?,-2
O=C(CCNC(=O)c1ccc(Cl)cc1)NCC(c1ccco1)N1CCCC1 (configuration not stated),.,.,12µM*,?,.
Cc1ccc(C)c(OCc2cc(C(=O)N3CCc4sccc4C3)no2)c1,-27,-7%,7%,-23%,-2
Cn1ccnc1Sc1nc(Nc2cccc(Cl)c2)nc(N2CCOCC2)n1,-8,1%,8.3µM*,.,6
O=C1OC(c2ccc(F)cc2)=C/C1=C\c1ccc(O)cc1,40,2%,60%,-7%,14*
CC(C)Cc1nnc(NC(=O)CN2C(=O)NC3(CC(C)CC(C)(C)C3)C2=O)s1 (configuration not stated),.,.,?,17µM*,.
O=C(Nc1cccc(Br)c1)c1cccc(OC(=S)N2CCOCC2)c1,44*,-9%,?,27%,41*
Cc1ccc(S(=O)(=O)N2CCC(C(=O)N/N=C/c3cccnc3)CC2)cc1,-12,-2%,-8%,-22%,7
CN(C)CC(=O)Nc1nc(-c2ccccc2)cs1,16,-11%,.,89%,12
CC[n+]1c(/C=C/Nc2ccccc2)sc2ccccc21,-13,-6%,?,-85%,-5
CCN(CC)CCNC(=O)c1c(O)c2cccc3c2n(c1=O)CCC3,15,1%,1.9µM*,.,-2
Clc1ccc2c(c1)CNc1c(ncnc1N1CCOCC1)O2,-14,-2%,?,?,12*
Nc1ccc(O)cc1C(=O)OCC(=O)c1ccc(C2CCCCC2)cc1,145*,0%,30%,34%,61*
N#Cc1ccc(CSc2nnc(NC(=O)CCc3nc4ccccc4c(=O)[nH]3)s2)cc1,.,.,?,1%,.
O=C(NCc1cccnc1)C(=O)Nc1cc2c3c(c1)CC(=O)N3CCC2,.,.,-4%,?,.
O=C(N/N=C/c1ccc(-c2ccccc2Cl)o1)c1ccccc1,69*,-4%,?,-5%,32*
Cc1cc(C(=O)Nc2nc3ccc(Cl)cc3s2)nn1C,92*,5%,148%,144%,24*
Cc1ccc(CNC(=O)CCCc2ccccc2)cc1,3,-2%,24%,23%,27
CC(C)[C@H](NC(=O)[C@@H]1Cc2ccccc2CN1)C(=O)Nc1ccc2c(c1)OCCO2,83*,-1%,-20%,?,28*
CCc1ccccc1NC(=O)CCCSc1nc2ccccc2s1,13,4%,-5%,-3%,12*
O=C(COCC(=O)N/N=C/c1ccc(F)cc1)N/N=C/c1ccc(F)cc1,10,1%,-8%,-29%,1
N#C/C(=C/c1ccc(F)cc1)c1nnc(NC(=O)c2ccccc2)s1,-5,-2%,18%,7%,6
O=C(N/N=C/c1ccc(O)cc1)/C(=C/c1ccccc1)CCO,20,0%,13µM*,?,14*
COc1ccc(OCCCSc2ncccn2)cc1,104*,-2%,136%,?,39*
Cc1ccc(-c2nc(CN(Cc3cnn(C)c3)C(C)C)c(C)o2)o1,-9,5%,-6%,7.4µM*,0
SMILES,Shiga inhibitor,LmPK inhibitor,Pf growth 48h,Pf growth 96h,Cycloheximide cs
Clc1ccccc1-c1nnn(Cc2ccc(-c3nn[nH]n3)cc2)n1,-13,-2%,11%,?,-2
Cc1ccc(Oc2nc3ccccn3c(=O)c2/C=C(\C#N)C(=O)NC2CCS(=O)(=O)C2)c(C)c1 (configuration not stated),4,0%,?,10µM*,-2
Cc1ccc(C(=O)N2CCN(c3ccc(NC(=O)COc4ccccc4C)cc3)CC2)cc1,-10,0%,8.3µM*,?,9
Cc1nc(CSc2ccc(Cl)cc2)cc(NCc2ccccc2)n1,22,5%,.,-3%,14
Cc1csc(SCC(=O)Nc2ccc(C)c(F)c2)n1,.,.,-12%,?,.
O=C(O)CC(Sc1n[nH]c(=S)s1)C(=O)O (configuration not stated),-4,1%,-14%,-8%,-2
CC(C)(CN1CCCC1)NS(=O)(=O)c1ccc(Cl)cc1,-2,-2%,-22%,4%,-5
COc1ccc(Oc2c(C(F)(F)F)oc3cc(OCC(=O)O)ccc3c2=O)cc1,-3,-1%,15%,9.3µM*,1
CSc1nc(N)c2c3c(sc2n1)CN(C)CC3,13,5%,.,4.7µM*,1
O=C(Nc1ccc(Cl)cc1)N1CCC(c2nc(-c3ccccc3Cl)no2)CC1,10,8%,1.9µM*,.,15
CC(=O)NC(CC(=O)OC(C)C(=O)Nc1ncc(Cl)cc1Cl)c1ccccc1 (configuration not stated),-6,-3%,82%,22%,-2
O=c1c2c3c(sc2n2cnnc2n1Cc1ccccc1)CN(Cc1ccccc1)CC3,14,2%,10µM*,?,-2
CCC(C)CCCCNC1=NCCS1 (configuration not stated),11,3%,?,?,4
Cc1ccc(NC(=O)CNC(=O)c2ccco2)cc1,48*,-1%,97%,-9%,33*
CC(C)C(NC(=O)c1ccc(F)cc1)C(=O)NC1(C)CCS(=O)(=O)C1 (configuration not stated),.,.,-7%,-20%,.
COc1ccccc1CNC(=O)c1ccc(C)s1,21,7%,60%,6.6µM*,3
COc1ccc(C2Nc3ccccc3C(=O)N2Cc2ccco2)cc1COc1ccc(F)cc1 (configuration not stated),40*,6%,2.1µM*,6.6µM*,60*
CCOc1ccccc1NC(=O)CCS(=O)(=O)c1ccc2c(c1)CCN2C(C)=O,2,0%,-3%,2%,-3
COc1ccc(CNCC(O)(c2ccccc2)c2ccccc2)cc1,5,-3%,0%,0%,15
c1ccc(CNc2c3c(nc4ncnn24)CCCC3)nc1,-3,-2%,7%,8.3µM*,-1
Cc1ccn2cc(-c3cccc(S(=O)(=O)N4CC(C)OC(C)C4)c3)nc2c1 (configuration not stated),4,14%,?,?,-1
Cc1sc(N2CCN(S(=O)(=O)c3ccc4c(c3)NC(=O)CO4)CC2)nc1-c1ccccc1,-4,1%,?,9.3µM*,-9
CN(c1ccc(Cl)cc1)S(=O)(=O)c1nnc(NC(=O)C(C)(C)C)s1,-6,-2%,?,?,1
CC(=O)c1cccc(NC(=O)Cn2cnc(S(=O)(=O)N3CCc4ccccc43)c2)c1,-3,12%,-4%,?,-3
N#C/C(=C\c1ccc(C#N)cc1)C(=O)c1ccccc1,-7,2%,?,12%,-1
CC12CCC(C(=O)N/N=C/c3ccc(O)cc3)(OC1=O)C2(C)C (configuration not stated),-3,2%,21%,37%,2
Cc1cc(-c2ccccc2)nc(N/N=C/c2cccnc2)n1,22,-20%,28%,?,2
CC(=O)c1cccc(NC(=O)CN2C(=O)NC3(CCCCCCC3)C2=O)c1,23,-1%,8%,104%,-4
